Experimental findings from PubChem BioAssay (NCATS) are described below.

Records with an inconclusive call do not appear. Unmarked numbers belong to inactive results. The source made the active and inactive calls. The call rests on the fitted dose curve; tested in HEK293 reporter line. Peptide text beside a SMILES is read from it.
On the % scale 0 is the no-effect control and ±100 the full control effect.

The nature of this assay: qHTS for Inhibitors of the Functional Ribonucleoprotein Complex (vRNP) of Lassa (LASV) Arenavirus: LASV Primary Screen - GLuc reporter signal (AID 1347082). Further: nearly all actives have a fitted effect of over 60% in size. To be noted: LASV minigenome vRNP, Gaussia luciferase reporter; series mostly up to 57.5 µM; activity change, negative = inhibition: at the top concentration.
Turning to `O=C(O)Cc1ccc(OCCNC[C@H](O)c2ccccc2)cc1`, the “activity change, negative = inhibition” value is -34.8%.
As for `CCN(CC)CCOC(=O)c1ccc(N)cc1`, the Potency entry was “inactive”.
Consider `CC(=O)NC[C@H]1CN(c2ccc(N3CCOCC3)c(F)c2)C(=O)O1`, for which the “activity change, negative = inhibition” value was -4.24%.
Still for that read-out and setting: with `CCNC(=O)[C@@H]1CCCN1C(=O)[C@H](CCCN=C(N)N)NC(=O)[C@H](CC(C)C)NC(=O)CNC(=O)[C@H](Cc1ccc(O)cc1)NC(=O)[C@H](CO)NC(=O)[C@H](Cc1c[nH]c2ccccc12)NC(=O)[C@H](Cc1cnc[nH]1)NC(=O)[C@@H]1CCC(=O)N1` (HELM PEPTIDE1{[Glp].H.W.S.Y.G.L.R.P.[CCN[*:1]]}$$$$V2.0) the figure was -3.9%; with `Oc1ccc(Cl)c2cccnc12`, -4.25%.
As to `O=C(O)c1cc(-c2ccccc2)nc2ccccc12`, the Potency entry is “inactive”.
As to `CN1C(CSCC(F)(F)F)Nc2cc(Cl)c(S(N)(=O)=O)cc2S1(=O)=O` (centres undefined), the “activity change, negative = inhibition” value is -15.1%.
Consider `CCCN1CCCC[C@H]1C(=O)Nc1c(C)cccc1C`, for which the “activity change, negative = inhibition” value is 5.83%.
Same read-out and setting: with `CC(=O)[C@@]1(O)CC[C@H]2[C@@H]3C[C@H](C)C4=CC(=O)C=C[C@]4(C)[C@@]3(F)[C@@H](O)C[C@@]21C` the figure was 0.826%; with `CC(O)(P(=O)(O)O)P(=O)(O)O`, -13.3%; with `CN=C(NC#N)Nc1ccc(C2=NNC(=O)CC2C)cc1` (centres undefined), 6.74%.
For `COC(=O)/C=C(/C)N`, the “activity change, negative = inhibition” value is 4.45%.
For the compound `COc1ccccc1N1CCN(CCCCNC(=O)c2ccc(-c3ccc(C(C)=O)cc3)cc2)CC1`, the “activity change, negative = inhibition” value is -5.62%.
As to `O=C(OOC(=O)c1ccccc1)c1ccccc1`, the “activity change, negative = inhibition” value was -0.712%.
In the case of `CC(=O)Nc1c(I)c(NC(C)=O)c(I)c(C(=O)O)c1I`, the “activity change, negative = inhibition” value was 4.53%.
Regarding `O=C(C1CCCCC1)N1CC(=O)N2CCCc3ccccc3C2C1` (centres undefined), the “activity change, negative = inhibition” value was -9.94%.
Regarding `Nc1ccc(S(N)(=O)=O)cc1`, the Potency result was “inactive”.
In the case of `CCC(=O)c1c(O)cc(O)cc1O`, the “activity change, negative = inhibition” value is -8.71%.
As for `CC(C)CCCC(C)NCCC(C)C` (centres undefined), the “activity change, negative = inhibition” value was -0.94%.
For the compound `CC(C)C[C@H](NC(=O)CNC(=O)[C@H](Cc1ccc(O)cc1)NC(=O)[C@H](CO)NC(=O)[C@H](Cc1c[nH]c2ccccc12)NC(=O)[C@H](Cc1cnc[nH]1)NC(=O)[C@@H]1CCC(=O)N1)C(=O)N[C@@H](CCCN=C(N)N)C(=O)N1CCC[C@H]1C(=O)NCC(N)=O` (stereo in doubt), the “activity change, negative = inhibition” value was -0.445%.
In the case of `CC(CCc1ccc2c(c1)OCO2)NN` (centres undefined), the “activity change, negative = inhibition” value was 1.29%.
For the compound `O=C(O)CCCC[P+](c1ccccc1)(c1ccccc1)c1ccccc1`, the “activity change, negative = inhibition” value is 3.26%.
For the compound `Cc1cc(O)cc2c1O[C@](C)(CCC[C@H](C)CCC[C@H](C)CCCC(C)C)CC2`, the “activity change, negative = inhibition” value is -0.486%.
In the case of `NNC(=O)c1ccncc1`, the Potency result is “inactive”.
For `Cc1cc(O)cc(C)c1Cl`, the “activity change, negative = inhibition” value was -5.55%.
As for `CN1C(C(=O)Nc2ccccn2)=C(O)c2ccccc2S1(=O)=O`, the Potency entry was “inactive”.
Regarding `Cn1c(=O)c2[nH]c(Br)nc2n(C)c1=O`, the “activity change, negative = inhibition” value was -14.3%.
`NS(=O)(=O)c1cc2c(cc1Cl)NC(C(Cl)Cl)NS2(=O)=O` (centres undefined): the Potency entry was “inactive”.
For `CC(=O)N/N=C/c1ccc([N+](=O)[O-])o1`, the “activity change, negative = inhibition” value was 10.4%.
In the case of `Nc1ccc(/C=C/c2ccc(N)cc2S(=O)(=O)O)c(S(=O)(=O)O)c1`, the activity change, negative = inhibition is -2.51% [at 0.757 µM].
For `CC(=O)Oc1ccc(C)cc1`, the Potency result is “inactive”.
In the case of `Cc1cc(C)c(NC(=O)CN(CC(=O)O)CC(=O)O)c(C)c1Br`, the “activity change, negative = inhibition” value was -0.239%.
As for `CC(O)CCCCn1c(=O)c2c(ncn2C)n(C)c1=O` (centres undefined), the “activity change, negative = inhibition” value was 10.3%.
In the case of `CC(C)(Oc1ccc(C2CC2(Cl)Cl)cc1)C(=O)O` (centres undefined), the Potency result is “inactive”.
Consider `O=C(O)c1cc(O)c(O)c(O)c1`, for which the “activity change, negative = inhibition” value was 1.63%.
In the case of `CCN(CC)CC(=O)Oc1ccc(NC(C)=O)cc1`, the “activity change, negative = inhibition” value is -8.31%.
On to `NCCc1ccn[nH]1`, for which the “activity change, negative = inhibition” value was -4.21%.
Same read-out and setting: as for `O=C(O)[C@@H](O)[C@H](O)[C@H](O)[C@@H](O)C(=O)O`, the figure is -38.7%; as for `CCCCNC(=O)NS(=O)(=O)c1ccc(N)cc1`, 3.01%.
